In the library only some 21% were active in any assay of this set; here they are far more common.
CHX counter = counter-screen for Shiga toxin inhibitors: cycloheximide protein synthesis inhibition; max response, %; actives 12% (n = 300,000); cell reporter, cycloheximide protein synthesis inhibition counterscreen; in the data active = max response mostly above about 13%, no sharp cut-off; inactive = mostly below about 14%; also: read at 38.3 µM for the half of the compounds with a filed dose; 0% is about no effect
Pf growth 96h = inhibits malaria parasite growth, 96 h. actives 6.9% (n = 320,000). P. falciparum luciferase reporter growth, 96 h. Potency, µM (series often up to 28.7 µM), inactives show at the highest dose activity change, negative = inhibition, hits mostly inhibitors; also: potency is read from the fitted curve at half-maximal effect; % is scaled to controls: 0 for no effect and ±100 for the full control effect
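P. falciparum expressing integrated firefly luciferase, in erythrocytes at 2% hematocrit, 0.05% parasitemia, incubated with compounds 96 h at 37 C, 5% CO2. Growth inhibition read as loss of luminescence; two-generation exposure targets delayed-death apicoplast inhibitors.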
Pf growth 48h = P. falciparum growth inhibition at 48 hours (one generation); P. falciparum luciferase growth in erythrocytes, 48 h; Potency, µM (series often up to 28.7 µM), inactives show at the top dose activity change, negative = inhibition, actives largely listed as inhibitors; actives 5.9% (n = 310,000); also: potency is read from the fitted curve at half-maximal effect; % is scaled to controls: 0 for no effect and ±100 for the full control effect
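First compound was added to culture medium, then infected red cells at 0.1% parasitemia and 2% hematocrit (final). After incubation at 37 C under 5% CO2, luciferase detection reagent was dispensed and light output recorded.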
Shiga toxin inh = blocks Shiga toxin action in Vero cells; Vero cells, Shiga toxin protein synthesis inhibition reporter; inhibition, % at 38.7 µM; actives 9.2% (n = 290,000); in the data active = inhibition mostly above about 28%, no sharp cut-off; inactive = mostly below about 43%; also: 0% is about no effect
HCV inh = inhibitors of hepatitis C virus infection; Huh7.5.1 HCVcc-Cre infection, luciferase reporter, 44 h; actives 3.4% (n = 340,000); Potency, µM (series often up to 41.8 µM), for inactives: at the top dose activity change, negative = inhibition, usual class: inhibitors; also: potency is read from the fitted curve at half-maximal effect; % is scaled to controls: 0 for no effect and ±100 for the full control effect
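HCVcc-Cre virus at an moi near 0.5 was added right after compound to cells cultured 4 h from seeding (1,000 cells/well). Luciferase activity was determined 44 h later, 15 min after substrate addition at RT.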
AMA1 RON2 block = AMA1-RON2 (P. falciparum) interaction inhibition. Potency, µM (top dose mostly 58.2 µM), without a hit: at the highest dose activity change, negative = inhibition, actives largely listed as inhibitors. AlphaScreen AMA1-biotinylated RON2 peptide binding. actives 0.2% (n = 360,000);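 also: potency is read from the fitted curve at half-maximal effect; 0% = vehicle wells and -100% = peptide control; nearly all actives have a fitted effect of over 45% in size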
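AMA1 (3D7) with his tag at 25 nM final met compounds first, then biotinylated RON2 peptide at 25 nM; detection used donor plus acceptor beads, 10 µg/mL apiece, read by AlphaScreen after 30 min at room temperature.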
Numbers without * were called inactive; [ ] = another dose, or the depositor's remark. Unless noted, calls follow the shape of the dose curve; as a rule, active = well fitted curve in the direction sought with a large enough effect; inconclusive = small, poorly fitted or top-dose-only effect, or another doubt; inactive = no such curve, though single readings can be large; an effect the other way counts as inactive or inconclusive.

`Cc1cnc(CNC(=O)c2ccc3oc(C(C)C)nc3c2)[nH]1` gave CHX counter 14, Pf growth 96h inconclusive, Pf growth 48h 6%, Shiga toxin inh 20, HCV inh 4% and AMA1 RON2 block 18%.
For CCNC(=S)NNC(=O)c1cc(-c2ccc(OCC)cc2)nc2ccccc12 the results were CHX counter -12, Pf growth 96h 2%, Pf growth 48h inconclusive, Shiga toxin inh -26, HCV inh -14% and AMA1 RON2 block 44%.
Cc1nc2ccc(NC(=O)COc3ccccc3F)cc2s1 was read as CHX counter 31*, Pf growth 96h 100%, Pf growth 48h 97%, Shiga toxin inh 72*, HCV inh -20% and AMA1 RON2 block 6%.
Screening O=C(NC1CCCCC1)C(c1ccc2ncccc2c1)N(Cc1ccc2c(c1)OCO2)C(=O)c1cccs1 (centres undefined) returned CHX counter 0, Pf growth 96h 5.9µM*, Pf growth 48h inconclusive, Shiga toxin inh -1, HCV inh inconclusive and AMA1 RON2 block -17%.
`Cc1ccc(Oc2c(C)nc(-c3ccccc3)[nH]c2=O)cc1` gave CHX counter -2, Pf growth 96h 1.7µM*, Pf growth 48h 1µM*, Shiga toxin inh 12, HCV inh -25% and AMA1 RON2 block -4%.
Screening Cc1cccc(OCC(=O)Nc2c3c(nn2C(C)(C)C)CS(=O)(=O)C3)c1 returned CHX counter -1, Pf growth 96h 18%, Pf growth 48h 40%, Shiga toxin inh 19, HCV inh -1% and AMA1 RON2 block -8%.
CC(C)Oc1ccc(CNS(=O)(=O)c2csc(C(N)=O)c2)cc1 was read as CHX counter -1, Pf growth 96h 1%, Pf growth 48h 6.6µM*, Shiga toxin inh -4, HCV inh inconclusive and AMA1 RON2 block 11%.
`COc1ccc(CN2CCN(Cc3ccc(C(F)(F)F)cc3)CC2)c(OC)c1` gave CHX counter -6, Pf growth 96h -14%, Pf growth 48h -18%[0.00184 µM], Shiga toxin inh -4, HCV inh inconclusive and AMA1 RON2 block 25µM*.
For COc1ccccc1N(CC(=O)N1CCCC1)S(=O)(=O)c1cc([N+](=O)[O-])ccc1Cl the results were HCV inh 8% and AMA1 RON2 block -1%.
`Cc1c(-c2ccccc2)nnn1-c1ccc(F)cc1F` gave CHX counter 45*, Pf growth 96h 63%, Shiga toxin inh 73*, HCV inh -6% and AMA1 RON2 block -10%.
Screening O=C(Nc1cc(Cl)cc(Cl)c1)C(NCCO)c1ccccc1 (centres undefined) returned CHX counter 11, Pf growth 96h 66%, Pf growth 48h 31%, Shiga toxin inh -26, HCV inh 17% and AMA1 RON2 block -22%.
`Cc1ccoc1C(=O)Nc1ccc2ccccc2c1` gave CHX counter 41*, Pf growth 96h -13%, Pf growth 48h 159%, Shiga toxin inh 63, HCV inh inconclusive and AMA1 RON2 block 0%.
For CCC(=O)OCC(=O)Nc1ccc2c(c1)OCO2 the results were CHX counter 9, Pf growth 96h 35%, Pf growth 48h 0%, Shiga toxin inh 29, HCV inh 10% and AMA1 RON2 block 2%.
`FC(F)(F)c1ccc(Cl)c(N/N=C/c2ccc(N3CCOCC3)s2)c1` gave CHX counter 11, Pf growth 96h 7.4µM*, Pf growth 48h inconclusive, Shiga toxin inh -3, HCV inh 1% and AMA1 RON2 block -26%.
For CC(=O)Nc1cc(-c2cccc(CO)c2)cn2c(-c3ccc(F)cc3)cnc12 the results were AMA1 RON2 block -6%.
`O=C(CCn1cnnn1)Nc1ccccc1F` gave CHX counter 0, Pf growth 96h 4.7µM*, Pf growth 48h 13%, Shiga toxin inh -18, HCV inh 11% and AMA1 RON2 block -6%.
For Cn1c(-c2ccc(Br)o2)nc2ccccc21 the results were CHX counter 29*, Pf growth 96h 244%, Pf growth 48h 178%, Shiga toxin inh 56, HCV inh -14% and AMA1 RON2 block -10%.
`CC(=O)Nc1ccc(CN(C)c2c(C)nc3ccc(C(=O)NCCCn4ccnc4)cn23)cc1` gave AMA1 RON2 block -26%.
For CCOC(=O)N1CCN(S(=O)(=O)N2CCCC(C(=O)NCc3ccccc3OCC)C2)CC1 (centres undefined) the results were AMA1 RON2 block -2%.
O=C(CC1SCCNC1=O)Nc1ccc(F)c(Cl)c1 (centres undefined) was read as CHX counter 10, Pf growth 96h 3%, Pf growth 48h 18%, Shiga toxin inh 21, HCV inh -11% and AMA1 RON2 block -8%.
CCOC(=O)c1c(C)[nH]c(N=Nc2cc(C(=O)O)cc(C(=O)O)c2)c1C was read as CHX counter -3, Pf growth 96h inconclusive, Pf growth 48h -8%, Shiga toxin inh -5, HCV inh 4% and AMA1 RON2 block 27%.
CCCc1cc(C(=O)N2CCCC(C(=O)c3cccc4ccccc34)C2)n(C)n1 (centres undefined) was read as CHX counter 9, Pf growth 96h inconclusive, Pf growth 48h 0%, Shiga toxin inh 45, HCV inh inconclusive and AMA1 RON2 block -4%.
Screening COc1ccc(OC)c(C(=O)CSc2nnc(Cc3cccs3)n2CCc2ccccc2)c1 returned CHX counter 26, Pf growth 96h 13µM*, Pf growth 48h 12µM*, Shiga toxin inh -15, HCV inh inconclusive and AMA1 RON2 block 11%.
Screening COc1c(/C=N/Nc2ccc(C(=O)O)cc2)c(CCN(C)C(C)=O)cc2c1OCO2 returned CHX counter 25*, Pf growth 96h 19%, Pf growth 48h 16%, Shiga toxin inh 70*, HCV inh 7% and AMA1 RON2 block -2%.
Screening Cc1ccc(S(=O)(=O)N2CCOCC2)cc1C(=O)OCCOc1cccc(Cl)c1 returned Pf growth 96h 10µM*, Pf growth 48h inconclusive, HCV inh inconclusive and AMA1 RON2 block 7%.
`COc1ccc(NC(=O)c2nnn(CC(=O)Nc3ccc4c(c3)OCO4)c2N)c(OC)c1` gave CHX counter 40, Pf growth 96h -5%, Pf growth 48h 80%, Shiga toxin inh 12, HCV inh 8% and AMA1 RON2 block 20%.
CSc1cccc(NC(=O)C2CCCN2S(=O)(=O)c2ccc(Br)s2)c1 (centres undefined) was read as CHX counter 17, Pf growth 96h 10µM*, Shiga toxin inh 35, HCV inh -15% and AMA1 RON2 block -7%.
